DT40 TDP1 CPT: qHTS for Inhibitors of human tyrosyl-DNA phosphodiesterase 1 (TDP1): qHTS in cells in presence of CPT. chicken DT40 Tdp1-/-;hTDP1 cells + 20 nM CPT, ATP luminescence, 48 h. Potency, µM (top dose mostly 46.2 µM), without a hit: top-dose activity change, negative = growth inhibition, most hits filed as inhibitors. 12% of 420,000 active. AID 686979, 2013; further: nearly all actives have a fitted effect of over 55% in size
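Chicken DT40 Tdp1-/- cells complemented with human TDP1, 400 cells/well, exposed to compounds plus 20 nM camptothecin for at least 48 h at 37 C; viability read as ATP content by CellTiter-Glo luminescence.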
VP16 counter: VP16 counterscreen qHTS for inhibitors of ROR gamma transcriptional activity; Drosophila S2 Gal4-VP16 UAS-luciferase, luminescence, 20 h; 3.5% of 310,000 active; Potency, µM (top dose mostly 53.6 µM), for the others: top-dose activity, negative = inhibition, most hits filed as inhibitors;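 further: Gal4-VP16 expression switched on by copper sulfate through the metallothionein promoter; nearly all actives have a fitted effect of over 50% in size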
DT40 TDP1 no CPT: qHTS for Inhibitors of human tyrosyl-DNA phosphodiesterase 1 (TDP1): qHTS in cells in absence of CPT; DT40 Tdp1-/- hTDP1 cells, no CPT, ATP luminescence, 48 h; 15% of 420,000 active; Potency, µM (titrated, usually from 46.2 µM), for the others: top-dose activity change, negative = growth inhibition, usual class: inhibitors; AID 686978, 2013; further: nearly all actives have a fitted effect of over 55% in size
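Chicken DT40 Tdp1-/- cells complemented with human TDP1, screened without camptothecin (DMSO vehicle only), 400 cells/well. Compounds pin-transferred, cells incubated at 37 °C for at least 48 hr. Growth read as ATP-dependent luminescence (CellTiter-Glo, 30 min at RT).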
TDP1 block: qHTS Assay for Inhibitors of Tyrosyl-DNA Phosphodiesterase (TDP1); Tyrosyl-DNA phosphodiesterase 1 (Homo sapiens), Q9NUW8; recombinant TDP1, AlphaScreen DNA substrate cleavage; Potency, µM (series often up to 130 µM), for inactives: at the top dose activity change, negative = inhibition, most hits filed as inhibitors; 0.28% of 350,000 active; further: nearly all actives have a fitted effect of over 40% in size
Target sequence (Q9NUW8 whole entry, looked up): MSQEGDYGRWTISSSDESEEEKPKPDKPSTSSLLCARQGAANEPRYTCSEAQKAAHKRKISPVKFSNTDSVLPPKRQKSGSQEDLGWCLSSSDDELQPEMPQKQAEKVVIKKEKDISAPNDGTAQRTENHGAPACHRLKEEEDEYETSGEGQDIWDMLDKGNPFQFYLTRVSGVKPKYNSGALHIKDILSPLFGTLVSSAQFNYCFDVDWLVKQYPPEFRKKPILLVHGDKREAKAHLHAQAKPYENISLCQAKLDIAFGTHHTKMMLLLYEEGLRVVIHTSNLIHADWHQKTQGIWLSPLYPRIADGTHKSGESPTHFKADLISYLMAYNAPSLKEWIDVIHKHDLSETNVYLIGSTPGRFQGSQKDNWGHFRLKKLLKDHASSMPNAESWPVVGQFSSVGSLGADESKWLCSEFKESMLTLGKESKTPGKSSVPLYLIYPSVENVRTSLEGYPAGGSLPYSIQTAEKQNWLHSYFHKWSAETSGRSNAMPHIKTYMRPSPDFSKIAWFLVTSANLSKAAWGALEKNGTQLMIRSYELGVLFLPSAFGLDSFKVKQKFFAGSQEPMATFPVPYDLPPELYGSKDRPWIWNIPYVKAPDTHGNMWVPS
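Tdp1 1 nM final; 15 min RT w/ cpd; substrate 15 nM, 5 min; beads 10 ug/ml, 10 min; AlphaScreen read. Neg ctrl: no enzyme.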
RORg inh: qHTS for inhibitors of ROR gamma transcriptional activity; Nuclear receptor ROR-gamma (Mus musculus), P51450; Drosophila S2 Gal4-RORgamma UAS-luciferase reporter, 20 h; Potency, µM (top dose mostly 53.6 µM), for the others: top-dose activity change, negative = inhibition, usual class: inhibitors; 5.4% of 310,000 active; further: nearly all actives have a fitted effect of over 60% in size
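Stably transfected Drosophila Schneider cells are the test system, with ROR gamma fused to Gal4 and luciferase under UAS control; luminescence is read after 20 hr of 700 uM copper sulfate induction at ambient temperature.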
An asterisk follows results filed as active; ? = inconclusive; · = not tested or not shown; ! = not confirmed by another sample; [ ] = remark or other dose. Shown are actives, neighbours in structure and some others; about 19% of the full set was active somewhere. The call rests on the fitted dose curve; in most records, active means well fitted curve in the direction sought with a large enough effect; inconclusive means small, poorly fitted or top-dose-only effect, or another doubt; inactive means no such curve, though single readings can be large; an effect the other way counts as inactive or inconclusive. On the % scale 0 is the no-effect control and ±100 the full control effect; potency means the concentration at half of the fitted maximal effect.

SMILES	DT40 TDP1 CPT	VP16 counter	DT40 TDP1 no CPT	TDP1 block	RORg inh
Cc1cccc(NC(=O)NC2COc3ccccc3C2)c1C (configuration not stated)	-9%	·	-1%	3%	·
COCc1c(C(=O)N2CCN(c3ccccc3C)CC2)oc2ccccc12	21µM*	·	?	-7%	·
CCC1CCCCN1C(=O)c1c[nH]c2ccc(S(=O)(=O)Nc3cccc(OC)c3)cc2c1=O (configuration not stated)	-3%	·	14%	·	·
Oc1ccc(N=Nc2ccccc2-c2nn[nH]n2)c(O)c1	-11%	-17%	-19%	·	16µM*
CC(C)OCCCNC(=O)c1ccc(CSc2nc3cccnc3n2Cc2ccccc2)cc1	?	·	23µM*	8%	·
C[C@@H](C[C@H](N)C(=O)O)C(=O)O	-24%	·	-22%	4%	·
CCC(=O)N1c2ccccc2CC1C(=O)NCc1cc(OC)ccc1OC (configuration not stated)	-25%	·	-14%	1%	·
C/C=C/C=C/C(=O)Nc1nccs1	-19%	5.6µM*	-3%	-1%	10µM*
Cc1cccc(N2CCN(C(=O)CCC(=O)NNc3nc4ccccc4c4nc(C)nn34)CC2C)c1 (configuration not stated)	18µM*	·	23µM*	7%	·
O=C1CCCC/C=C\C[C@H](CC(=O)N(CCO)Cc2ccccc2)C(=O)NC[C@H](c2ccccc2)O1	?	·	?	0%	·
O=[N+]([O-])c1ccc(S(=O)(=O)Nc2nnc(C3CCCCC3)s2)cc1	-25%	1%	-27%	-3%	9%
Cc1nn(CC(=O)N2CCCc3ccccc32)c(C)c1[N+](=O)[O-]	-1%	3%	12%	0%	12%
O=C(NCc1ccccc1)c1nc(S(=O)(=O)Cc2ccccc2)ncc1Cl	2.9µM*	2.8µM*	2.3µM*	1%	5µM*
COc1ccccc1N(CC(=O)NC(C)C)S(=O)(=O)c1cccs1	?	-3%	?	4%	16%
Cc1ccc(/C=N/NC(=O)c2n[nH]c3c2CCCC3)cc1	0.82µM*	8%	0.92µM*	6%	-25%
COc1ccc(Cc2nc3ccc(C(=O)N4CCN(C)C(C)C4)cc3o2)cc1OC (configuration not stated)	?	?	18µM*	2%	32%
C/C=C/c1ccc(OCCCCN2CCN(CC)CC2)c(OC)c1	?	1%	29µM*	-5%	6%
CCOc1ccc(S(=O)(=O)NCCC(=O)NCC2COc3ccccc3O2)cc1 (configuration not stated)	-18%	·	-5%	0%	·
Cc1nc2ccc(C(=O)N3c4ccccc4N=C(c4ccc(C(F)(F)F)cc4)C3C(=O)NC(C)(C)C)cc2[nH]1 (configuration not stated)	?	·	15µM*	·	·
COc1ccc(O)c(-c2cc(-c3ccccc3Cl)[nH]n2)c1	?	?	-30%	·	?
C[C@H]1CN([C@@H](C)CO)C(=O)c2cc(Br)cnc2O[C@@H]1CN(C)C(=O)Nc1ccc(C(F)(F)F)cc1	21µM*	·	23µM*	·	·
COCCNC(=O)C(=O)NCC(c1ccc2c(c1)OCO2)N1CCOCC1 (configuration not stated)	0%	·	-13%	-8%	·
COC(=O)N/N=C/c1cccc(OC(=O)c2ccc3c(c2)OCO3)c1	-13%	6%	-29%	-2%	23%
O=C(Nc1nc(-c2cccs2)cs1)c1cccc(S(=O)(=O)N2CCCCC2)c1	?	·	26µM*	6%	-6%[0.365 µM]
O=C1C(Cc2ccccc2)NC(=S)N1c1ccccc1 (configuration not stated)	24%	?	-4%	2%	11µM*
SMILES	DT40 TDP1 CPT	VP16 counter	DT40 TDP1 no CPT	TDP1 block	RORg inh
Cc1ccc(S(=O)(=O)Nc2ccc(-c3ccc(N4CCCCCC4)nn3)cc2)cc1C	2.9µM*	·	-49%	4%	·
CCCn1nc(C(=O)Nc2cccc(S(=O)(=O)N3CCOCC3)c2)c2ccccc2c1=O	?	·	26µM*	·	·
CNc1cncc(-c2cccc(C(=O)N(C)C)c2)n1	-26%	·	?	·	·
CCn1c(C)nc2cc(N)ccc21	4%	2%	-1%	10%	-40%
COc1cccc(NC(=O)c2cc(-c3ccccn3)nc3ccccc23)c1	?	·	?	1%	·
CCOc1ccccc1NC(=O)c1c(NC(=O)c2cccc(C)c2)sc2c1CCCC2	?	·	23µM*	-3%[12.3 µM]	·
O=C(Nc1nc2ccc(S(=O)(=O)N3CCCC3)cc2s1)C1CCCCC1	2.6µM*	-13%	4.6µM*	9%	5%
Cc1cc(C)n(-c2ccc(C(=O)OCC(=O)Nc3ccc(Cl)c(S(=O)(=O)N(C)C)c3)cc2)n1	-29%	12%	-1%	5%	27%
CCN(CC)CCNc1nc(-c2cccs2)c(CC(=O)O)s1	-5%	7%	?	·	-2%
CCOC(=O)CNC(=O)CSc1nnc(SCC(=O)NCC(=O)OCC)s1	-7%	3%	-15%	1%	-16%
Cc1cc(C)c(S(=O)(=O)N2CCCC(C(=O)NCCC3=CCCCC3)C2)c(C)c1 (configuration not stated)	?	-14%	21µM*	0%	25%
CCOC(=O)c1cnc(N2CCN(c3ccccc3)CC2)[nH]c1=O	7%	-1%	-11%	·	-1%
